# FLuc modulator: firefly luciferase modulation, counter-screen for miR-21 project | 360,000 tested, 6.9% active | P08659 | purified FLuc, Km substrates, luminescence inhibition | AID 588342 | Potency, µM (highest dose often 57.5 µM), for the others: at the top dose activity change, negative = inhibition, actives largely listed as inhibitors;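 further: plate controls were vehicle for no effect and reference inhibitor for full effect; nearly all actives have a fitted effect of over 55% in size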
# Target sequence (P08659 whole entry, looked up): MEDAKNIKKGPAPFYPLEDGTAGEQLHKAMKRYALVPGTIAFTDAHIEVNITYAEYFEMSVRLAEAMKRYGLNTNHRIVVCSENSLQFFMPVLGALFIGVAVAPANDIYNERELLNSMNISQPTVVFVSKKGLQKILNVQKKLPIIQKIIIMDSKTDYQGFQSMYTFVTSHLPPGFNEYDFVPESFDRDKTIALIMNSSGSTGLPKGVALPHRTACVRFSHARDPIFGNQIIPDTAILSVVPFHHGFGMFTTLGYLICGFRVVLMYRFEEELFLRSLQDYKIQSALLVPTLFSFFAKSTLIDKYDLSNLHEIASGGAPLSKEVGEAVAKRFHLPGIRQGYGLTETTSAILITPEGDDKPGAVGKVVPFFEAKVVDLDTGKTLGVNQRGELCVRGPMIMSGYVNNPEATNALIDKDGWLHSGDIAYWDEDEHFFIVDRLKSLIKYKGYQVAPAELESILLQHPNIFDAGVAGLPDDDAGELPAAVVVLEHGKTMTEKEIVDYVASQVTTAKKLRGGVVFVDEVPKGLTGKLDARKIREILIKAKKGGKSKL
#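 Biochemical qHTS of compounds, final roughly 60 µM downward over six points, against 10 nM purified firefly luciferase using Km concentrations of substrates (10 uM D-luciferin, 10 uM ATP) in Tris acetate pH 7.5 buffer; luminescence output.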
# SMN2 splice up: enhancers of SMN2 splice variant expression. HEK293 SMN2-luciferase splicing reporter, luminescence, 30-36 h. Potency, µM (titrated, usually from 46.1 µM), inactives show at the top dose activity change, positive = activation, actives largely listed as activators. 210,000 tested, 2.8% active; further: % of control where 0% means no effect; nearly all actives have a fitted effect of over 55% in size
#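 HEK293 cells carry an SMN2 […]–luciferase reporter in which exon 7 inclusion puts luciferase in frame. Cells were plated 10-12 h before compound addition, then incubated 30-36 h at 37C. ONE-Glo luminescence was read; sodium butyrate at 4.5 mM final served as control.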
# Rab9 prom act: activators of Rab9 promoter. Huh7 Rab9 promoter-luciferase reporter, luminescence, 24 h. Potency, µM (highest dose often 9.22 µM), for inactives: at the highest dose activation, negative = inhibition, most hits filed as activators. 320,000 tested, 2.8% active. AID 485297; further: % of control where 0% means no effect; nearly all actives have a fitted effect of over 60% in size
#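 Stable Rab9-luc Huh7, 1500 cells/well, 2 h settle; cmpd in DMSO, 24 h, 37 °C/5% CO2; luciferase reagent 10 min RT; luminescence.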
# KinaseGlo FLuc: Kinase-Glo luciferase inhibition (counter-screen); Q27757; Kinase-Glo luciferase, ATP luminescence, 8 min; Potency, µM (titrated, usually from 38.3 µM), for the others: at the highest dose activity change, negative = inhibition, usual class: inhibitors; 200,000 tested, 0.28% active; further: on the % scale 0 is the no-effect control and ±100 the full control effect; nearly all actives have a fitted effect of over 60% in size
#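 Substrate mix (final 50 mM imidazole pH 7.2, 50 mM KCl, 7 mM MgCl2, 10 uM ATP, 0.01% Tween 20, 0.05% BSA) plus pin-tool compound, then Kinase-Glo detection mix; 8 min ambient, luminescence read.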
# ELG1 genotox: inducers of genotoxicity in HEK293T ELG1-luciferase cells; 330,000 tested, 1.3% active; HEK293T ELG1-luciferase reporter, luminescence, 16 h; Potency, µM (series often up to 46 µM), inactives show top-dose activity change, positive = activation, actives largely listed as activators; AID 504466; further: % of control where 0% means no effect; nearly all actives have a fitted effect of over 60% in size
#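 Quantitative HTS format in 1536-well plates. HEK293T ELG1-luciferase reporter cells receive test compound and are incubated 16 hr at 37 °C, 5% CO2; ONE-Glo added, 30 min room temperature, then luminescence read.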
# NPC1 prom act: activators of NPC1 promoter; 320,000 tested, 2.4% active; Potency, µM (titrated, usually from 9.22 µM), without a hit: top-dose activation, most hits filed as activators; Huh7 NPC1 promoter luciferase reporter, 24 h; further: % of control where 0% means no effect; nearly all actives have a fitted effect of over 60% in size
#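 Huh7 cells stably carrying NPC1 promoter–luciferase, plated in Opti-MEM with 10% FBS for 2 h, were exposed to compound in DMSO for 24 h at 37 °C; luciferase reagent was added for 10 min and luminescence read.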
# Numbers without * were called inactive; ? = inconclusive; nt = not tested or not shown; [ ] = another dose, or the depositor's remark. A selection: hits, their analogues and other compounds. The true share with any hit is near 7.5%. The call rests on the fitted dose curve; in most records, active means well fitted curve in the direction sought with a large enough effect; inconclusive means small, poorly fitted or top-dose-only effect, or another doubt; inactive means no such curve, though single readings can be large; an effect the other way counts as inactive or inconclusive. Potency means the concentration at half of the fitted maximal effect.
SMILES,FLuc modulator,SMN2 splice up,Rab9 prom act,KinaseGlo FLuc,ELG1 genotox,NPC1 prom act
CC(=O)c1cccc(NC(=O)Cn2nc(C)n3cccc3c2=O)c1,-15%,nt,nt,nt,nt,nt
C/C(=N\NC(=O)CSCc1ccccc1Cl)c1cccc(NC(=O)c2ccccc2)c1,5%,-65%,-9%,7%,-7%,-3%
Cc1cccc(C(=O)CC(=O)c2cc(Cl)ccc2O)c1,-12%,-98%,-2%,16%,-7%,-2%
O=C(NCc1ccc2c(c1)OCO2)c1cc(-c2ccccc2Cl)on1,17µM*,12%,-2%,-2%,9%,1%
Cc1[nH]c2ccc(C(=O)Nc3ccncc3)cc2c1C,17µM*,nt,5%,nt,-2%,-1%
CCOc1ccc(OCc2ccc(C(=O)Nc3ccc(Cl)cn3)o2)cc1,?,18µM*,28%,4%,1%,?
O=C(N/N=C/c1ccccn1)c1cccc(NC(=O)c2ccccc2Cl)c1,17µM*,nt,15%,nt,9%,3%
O=C(O)c1ccc(/C=C2\SC(=S)N(NC(=O)c3ccccc3)C2=O)cc1,?,nt,-6%[1.84 µM],nt,-3%,1%
O=C(Nc1nnc(C2CC2)s1)c1ccc(Cl)nc1,12µM*,nt,?,nt,?,?
COC(=O)c1c(SCC(=O)Nc2cc(F)ccc2F)[nH]c2ccc(C)cc2c1=O,-21%,nt,nt,nt,nt,nt
Cc1ccc(C(=O)NCC(=O)OCC(=O)c2ccc(C)c([N+](=O)[O-])c2)cc1,2%,7%,5%,4%,1%,0%
Cc1cccc(C)c1N=C1NN=C(c2ccccc2F)CS1,-26%,nt,-4%,nt,-5%,-3%
CCC(C(=O)N1CCN(c2ccccc2F)CC1)n1nc(C)c2sc3ccccc3c2c1=O (stereo unspecified),15µM*,nt,nt,nt,nt,nt
CCOC(=O)C1CCN(C(=O)Cn2nc(CC)n3c(cc4occc43)c2=O)CC1,-3%,-1%,nt,nt,nt,nt
CCc1ccc2occ(CC(=O)Nc3ccc(OC)c(Cl)c3)c2c1,-19%,4%,nt,nt,nt,nt
S=C(c1ccc(-c2cccc(Cl)c2)o1)N1CCOCC1,5.4µM*,25µM*,3.5µM*,-1%,3.5µM*,3.2µM*
N#Cc1c2c(c(-c3ccccc3Cl)[nH]c1=S)CCCC2,-18%,-17%,0%,-2%,-1%,-1%
CCOc1ccccc1NC(=O)c1ccc2c(c1)CCN2S(C)(=O)=O,1%,1%,nt,nt,nt,nt
NC(=O)N/N=C/c1ccc(OCc2cccc(Cl)c2)cc1,-2%,5%,15%,0%,?,10%
O=C(Nc1ccc2c(c1)OCO2)N1CCN(Cc2ccco2)CC1,0.95µM*,nt,0.79µM*,nt,?,?
Cc1cccc(NC(=S)NCC(c2cccnc2)N(C)C)c1C (stereo unspecified),6%,22%,-2%,3%,0%,2%
O=C(Cn1c(-c2cccs2)cc2cc(Cl)ccc21)NCc1ccccc1,-1%,nt,nt,nt,nt,nt
CCCC[C@]12Cc3cc(C#N)ccc3C(O1)c1c(c3cc(F)ccc3oc1=O)O2,0%[11.5 µM],nt,-13%[1.84 µM],nt,nt,0%[1.84 µM]
O=C(O)CSc1nc(-c2ccc(Cl)cc2)nc2c1oc1ccccc12,?,12%,0%,0%,-3%,-2%
O=C(O)c1cccc(-n2cccc2C=C2C(=O)c3ccccc3C2=O)c1,12µM*,nt,-3%,nt,9%,-2%
SMILES,FLuc modulator,SMN2 splice up,Rab9 prom act,KinaseGlo FLuc,ELG1 genotox,NPC1 prom act
CC(C)c1ccc(/C=N/NC(=O)CC(=O)NCc2ccccc2)cc1,?,30%,-3%,-1%,5%,-8%
Cc1cc(NC(=O)c2cccc(COc3ccc(Br)cc3)c2)no1,9.5µM*,0.35µM*,0.45µM*,6%,0.65µM*,0.35µM*
CCOC(=O)c1ccc(NC(=O)C2CCN(S(=O)(=O)Cc3ccccc3)CC2)cc1,3%,nt,nt,nt,nt,nt
O=C(N/N=C/c1ccccc1O)c1cc(-c2ccccc2)n[nH]1,nt,nt,nt,-2%,nt,nt
CCOc1ccc(/C=C/C(=O)Oc2ccc(OC)cc2)cc1,?,nt,2%,nt,3%,-1%
O=C(NC(CCl)c1ccccc1)c1ccc(Cl)cc1 (stereo unspecified),-18%,-9%,2%[1.84 µM],-3%,-1%,-4%
CCOc1ccc(NC(=O)c2c(NC(=O)c3ccccc3Br)sc3c2CCC(C)C3)cc1 (stereo unspecified),-19%,-1%,nt,nt,nt,nt
COCc1cc(=O)n2c([nH]c3ccccc32)c1C#N,19µM*,?,8%,-9%,19%,-1%
Cc1cccc(NC(=O)/C=C/c2ccc(Cl)cc2)n1,1.1µM*,3.5µM*,2.2µM*,-9%,1%,4µM*
CC(C)(C)c1ccc(C(=O)N/N=C/c2cccc(Cl)c2)cc1,4.8µM*,1%,?,-4%,-6%,?
C/C(=N\NC(=O)c1nn(C)cc1Br)c1cccc(NC(=O)c2ccncc2)c1,12µM*,12%,18%,-3%,1%,8%
Cc1cc(C(=O)Nc2ccc3ccccc3c2)c(C)o1,1.3µM*,nt,3.5µM*,nt,0.65µM*,1.4µM*
Cn1nc(C(=O)N2CCN(c3ccccc3F)CC2)c2c1-c1ccccc1SC2,-12%,nt,nt,nt,nt,nt
Cc1cccc(OCCCOc2cccc3cccnc23)c1C,?,-21%,5%,0%,-1%,-3%
Cc1ccc(-c2cc(C(=O)Nc3cccc(S(=O)(=O)N(C)C)c3)c3ccccc3n2)o1,9.5µM*,nt,16%,nt,-9%,-6%
COC(=O)c1cnn(-c2nc(-c3ccccc3)cs2)c1N,2.7µM*,nt,?,nt,?,?
CC1CCCCN1c1csc2ccc(F)cc2c1=O (stereo unspecified),7.6µM*,nt,nt,nt,nt,nt
Cn1c(N)c(C(=O)c2cc(-c3ccccc3)nc3ccccc23)c(=O)n(C)c1=O,5.4µM*,11µM*,9%,-12%,?,14%
CCCN1CCN(C(=S)Nc2ccc(SC(F)F)cc2)CC1,13µM*,-19%,6%,-2%,1%,-2%
O=C(CSc1nnc(SCc2ccccc2)s1)N/N=C/c1ccc(C(=O)O)cc1,2.4µM*,nt,-1%,nt,-4%,-4%
CCCCNC(=O)C1CCN(S(=O)(=O)c2c(C)noc2/C=C\c2ccc(OC)cc2)CC1,1%,0%,-2%,-1%,10%,-2%
Cc1ccc2cccc(OCCCOc3ccccc3F)c2n1,19µM*,nt,13%,nt,3%,-2%
C=CCc1ccc(OCc2ccc(C(=O)Nc3ccc(NC(C)=O)cc3)o2)c(OC)c1,?,2.8µM*,0.4µM*,nt,12%,1.1µM*
N#Cc1c(-n2ncnc2-c2ccccc2Cl)sc2c1CCCCC2,1.9µM*,-6%,nt,nt,nt,nt
Cc1ccc(N=CC=C2OC(C)(C)C(C)(C)O2)cc1,7.6µM*,-4%,-4%,-2%,2%,-4%
Cc1ccc(-n2ncc3c(SCc4ccccn4)ncnc32)c(C)c1,?,1.8µM*,?,7%,0%,1%

# Screening results from PubChem.
